SW480 rerep: A quantitative high throughput screen for small molecules that induce DNA re-replication in SW480 colon adenocarcinoma cells; SW480 DNA re-replication, Hoechst DNA content imaging, 48 h; Potency, µM (doses to about 46.1 µM), for the others: at the top dose re-replication activation, hits mostly activators; 340,000 compounds, 1.8% hits; further: potency means the concentration at half of the fitted maximal effect; % of control where 0% means no effect; nearly all actives have a fitted effect of over 55% in size
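Image-based DNA-content assay: after two days of treatment, nuclei were labelled with the DNA dye Hoechst and imaged, and hits were compounds raising the count of nuclei showing high fluorescence intensity.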
IL-1B inflam inh: qHTS for Inhibitors of Inflammasome Signaling: IL-1-beta AlphaLISA Primary Screen. THP-1 LPS/ATP IL-1B secretion, AlphaLISA, 16 h; active compounds read low. activity change, % at 57.5 µM. 360,000 compounds, 4.7% hits; in the data active means activity change below about -50%; inconclusive means mostly about -30% to -49%; further: on the % scale 0 is the no-effect control and ±100 the full control effect
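THP-1 cells pretreated 1 hr with compounds (up to 57.5 uM final), then stimulated with LPS (250 ng/mL final) plus ATP (1.25 mM final); secreted IL-1B measured by AlphaLISA after 16 hr, decreased signal indicating inhibition.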
RORgamma inh: qHTS for inhibitors of ROR gamma transcriptional activity; AID 2551, 2010; Potency, µM (top dose mostly 53.6 µM), without a hit: top-dose activity change, negative = inhibition, actives largely listed as inhibitors; 310,000 compounds, 5.4% hits; Drosophila S2 Gal4-RORgamma UAS-luciferase reporter, 20 h; Nuclear receptor ROR-gamma (Mus musculus), P51450; further: potency means the concentration at half of the fitted maximal effect; on the % scale 0 is the no-effect control and ±100 the full control effect; nearly all actives have a fitted effect of over 60% in size
Target sequence (P51450 whole entry, looked up, the tested form may be a part): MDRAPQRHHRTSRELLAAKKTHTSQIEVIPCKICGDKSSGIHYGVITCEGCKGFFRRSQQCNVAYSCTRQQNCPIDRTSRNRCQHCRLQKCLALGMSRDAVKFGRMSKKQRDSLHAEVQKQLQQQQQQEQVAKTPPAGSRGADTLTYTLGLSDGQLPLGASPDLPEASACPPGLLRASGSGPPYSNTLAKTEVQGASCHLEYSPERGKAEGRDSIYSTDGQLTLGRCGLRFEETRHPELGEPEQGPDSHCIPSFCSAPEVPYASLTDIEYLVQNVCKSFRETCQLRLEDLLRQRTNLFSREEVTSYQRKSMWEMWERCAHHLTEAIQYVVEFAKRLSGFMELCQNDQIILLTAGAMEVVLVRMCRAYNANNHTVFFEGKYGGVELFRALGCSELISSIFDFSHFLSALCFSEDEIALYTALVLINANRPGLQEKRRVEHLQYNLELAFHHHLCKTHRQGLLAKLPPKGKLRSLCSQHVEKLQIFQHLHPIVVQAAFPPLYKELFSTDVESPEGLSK
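Schneider cells (Drosophila), stable Gal4 DBD–ROR gamma + UAS-luc; 1 hr cmpd preincubation; Cu2+ induction 700 uM final; 20 hr ambient; luminescence.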
Gal4-VP16 FLuc: VP16 counterscreen qHTS for inhibitors of ROR gamma transcriptional activity; Drosophila S2 Gal4-VP16 UAS-luciferase, luminescence, 20 h; AID 2546, 2010; Potency, µM (series often up to 53.6 µM), for inactives: at the top dose activity, negative = inhibition, most hits filed as inhibitors; 310,000 compounds, 3.5% hits;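 further: Gal4-VP16 expression switched on by copper sulfate through the metallothionein promoter; potency means the concentration at half of the fitted maximal effect; on the % scale 0 is the no-effect control and ±100 the full control effect; nearly all actives have a fitted effect of over 50% in size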
MCF10A rereplic: A quantitative high throughput screen for small molecules that induce DNA re-replication in MCF 10a normal breast cells; Potency, µM (titrated, usually from 46.1 µM), for inactives: at the highest dose activity, positive = re-replication, actives largely listed as activators; 350,000 compounds, 2.9% hits; AID 624296, 2012; MCF 10A DNA re-replication, Hoechst nuclear intensity, 48 h; further: potency means the concentration at half of the fitted maximal effect; % of control where 0% means no effect; nearly all actives have a fitted effect of over 50% in size
* = called active by the depositor; ? = inconclusive; / = no result shown; ! = a repeat was not active; [ ] = remark or other dose. Compounds with a hit are over-represented: about 11% of the library has one in this group of screens. Unless noted, the call rests on the fitted dose curve; in most records, active means well fitted curve in the direction sought with a large enough effect; inconclusive means small, poorly fitted or top-dose-only effect, or another doubt; inactive means no such curve, though single readings can be large; an effect the other way counts as inactive or inconclusive.

SMILES | SW480 rerep | IL-1B inflam inh | RORgamma inh | Gal4-VP16 FLuc | MCF10A rereplic
COc1cc(NC(=O)c2ccccc2)ccc1NC(=O)c1cc2ccccc2o1 | 6% | 59 | 3% | -1% | ?
Cc1cn(CC(=O)NCCc2c[nH]c3ccccc23)c(=O)[nH]c1=O | 5% | 40 | / | / | -2%
CCOC(=O)c1ccc(N(CC(=O)NC2CCCCC2)C(=O)CNC(=O)c2ccco2)cc1 | -14% | -5 | 2% | 2% | 3%
CC(=O)c1ccc(Nc2cc(C)nc3ccccc23)cc1 | 18µM* | 7 | 2% | -4% | ?
O=[N+]([O-])c1ccccc1NCCNc1ncc(C(F)(F)F)cc1Cl | -4% | -6 | ? | 4% | 6%
COc1ccc(S(=O)(=O)N2CCCC2CNC(=O)C(=O)Nc2ccc(F)cc2)cc1 (configuration not stated) | -172% | -17 | / | / | 3%
Cc1cc(C)c(C#N)c(SCc2nc3ccccc3c(=O)[nH]2)n1 | ? | 41 | -26% | ? | 10µM*
CCOC(=O)C1=C(COC(=O)Cc2ccccc2F)NC(=O)NC1C (configuration not stated) | 3% | -3 | / | / | 0%
CC(=O)Oc1[nH]c(=O)c2cccc3c2c1CCC3 | / | -11 | / | / | /
O=C1C=CC2=C3c4cc(O)c(O)cc4C[C@]3(O)COC2=C1 | / | / | ? | -11% | /
C#CCNC(=O)C[C@@H]1C[C@@]2(C(=O)OC)CCCCC=C2N(CCCCCCCC)C1=O | / | -13 | / | / | /
CSc1ccc(Cl)c(C(=O)Nc2ccc(C)cn2)c1 | 26µM* | 33 | 10% | 25%[10 µM] | ?
COc1ccc(-c2cnc(SCC(=O)Nc3ccc4c(c3)OCO4)n2Cc2ccco2)cc1 | -2% | -73* | 32% | -2% | ?
O=C(NCc1ccccc1Cl)c1ccc2nc([C@@H]3O[C@H](CO)[C@@H](O)[C@H]3O)[nH]c2c1 | / | 16 | / | / | /
O=C(O)c1cc(-c2ccc3c(c2)OCCO3)n[nH]1 | 2% | 22 | -30% | -26% | 0%
CC(O)(c1ccc(F)c(F)c1)c1nc(-c2cc(F)cc(F)c2)cs1 (configuration not stated) | / | 19 | / | / | /
C[C@@H](NC(=O)[C@@H]1CCCN1C(=O)OC(C)(C)C)c1ccccc1 | / | 9 | / | / | /
COc1ccc(Br)cc1C(=O)Nc1ccc(Cc2ccncc2)cc1 | 2% | ? | 17% | -1% | ?
COc1ccc(N/C(N)=N/c2nc(CSc3nnc(C)s3)cc(=O)[nH]2)cc1 | 3.3µM* | 34 | 1% | -1% | ?
Cc1ccc(C(=O)NCCSc2ccc(Cl)cc2)cc1[N+](=O)[O-] | -4% | -20 | 44% | 3% | -8%
C[C@@H]1CN([C@H](C)CO)C(=O)c2c(c3ccccc3n2C)-c2ccccc2CO[C@H]1CN(C)C(=O)CCC(F)(F)F | / | 14 | / | / | /
O=C(O)c1cc(=S)nc[nH]1 | -2% | 8 | / | / | 4%
CC(NC(=S)NC(=O)c1ccccc1)c1ccccc1 (configuration not stated) | -3% | -23 | / | / | -2%
Cc1ccc(C(=O)N/N=C/c2ccc([N+](=O)[O-])s2)cc1 | ? | -19 | 0.71µM* | 1.3µM* | 24%
CCCCOc1ccc(Cc2cnc(N)nc2N)cc1 | 14% | -55* | 18% | -8% | ?
SMILES | SW480 rerep | IL-1B inflam inh | RORgamma inh | Gal4-VP16 FLuc | MCF10A rereplic
CCCNC(=O)OC[C@@H]1O[C@H](CCO/N=C(\C)CCN2CCCc3nc(C)c(C)cc32)C=C[C@@H]1Oc1ccc(OC)cc1 | / | / | -12%[10 µM] | 7%[10 µM] | /
CNCC[C@H](Oc1ccccc1OC)c1ccccc1 | / | / | -3% | -6% | /
COCc1cc(=O)[nH]c(Nc2nc3ccc(C)cc3o2)n1 | ? | -19 | 4.5µM* | 3.2µM* | ?
Cc1ccc2c(c1)c1c3n2CCN(CC(O)CNC(C)C)C3CCC1 (configuration not stated) | -3% | -57* | 20% | 1% | 18%
CCOC(=O)C1=NN(C(=O)COc2ccccc2)C(O)(c2ccc(Br)cc2)C1 (configuration not stated) | -21% | 13 | 4.5µM* | 11µM* | -7%
CCN(CC)CCn1c(=S)[nH]c2cc(Cl)ccc2c1=O | 16% | -4 | 13µM* | ? | ?
COc1ccc(CCNc2nnc(Sc3nnnn3-c3ccccc3)s2)cc1OC | 2.9µM* | -11 | ? | 9%[0.365 µM] | 4.6µM*
CN(C)CCCN(C(=O)c1ccc(S(=O)(=O)N2CCc3ccccc3C2)cc1)c1nc2c(F)cc(F)cc2s1 | 3.7µM* | ? | / | / | 15%
Nc1ccc2oc(=O)c3ccccc3c2c1 | -146% | -77* | 1% | -9% | 1%
COC(=O)c1cc(Cl)c(NC(=O)/C=C/c2ccc(Cl)cc2Cl)cc1OC | 1% | 2 | 7% | -15%[0.365 µM] | 2.1µM*
COc1ccc(C(NC(=O)C2CCN(C/C=C/c3ccc(OC(C)=O)c(OC)c3)CC2)c2ccccn2)cc1 (configuration not stated) | / | -17 | / | / | /
COc1cccc(C2CNC3(CCCC(C)C3)c3[nH]c4ccccc4c32)c1OC (configuration not stated) | 95% | ? | -21% | 7% | 18µM*
C[C@@H]1CN([C@@H](C)CO)C(=O)CCCn2nncc2CO[C@@H]1CN(C)S(=O)(=O)c1cccc(C#N)c1 | / | -5 | / | / | /
CCc1ccc(-c2nc(CSCC(=O)N3CCN(c4ccccn4)CC3)c(C)o2)cc1 | 3% | ? | ? | 13µM* | 50%[0.0737 µM]
O=C(CN1C(=O)c2ccccc2S1(=O)=O)c1ccccc1F | -5% | 28 | ? | ? | 4%
COc1ccc(/C=C\C(=O)Nc2ccccc2C(=O)O)cc1OC | / | / | ? | 1.1µM* | /
O=C(Nc1ncccc1O)c1cc2ccccc2o1 | -3% | 26 | / | / | 5%
CCCc1ccc(C(C)NC(=S)NCc2ccc(F)cc2)cc1 (configuration not stated) | ? | 28 | 0.63µM* | 3.2µM* | 10%
COc1ccc2[nH]c3c(c2c1)CCN1C(=O)C(CC(=O)NCCc2ccccn2)C[C@H](C(=O)N2CCOCC2)[C@@]31CCC1CCCC1 (some centres not stated) | -3% | -22 | / | / | 3%
O=C(NC(=S)N1CCc2ccccc21)c1ccccc1Br | -2% | 15 | 0.1µM* | 0.89µM* | 12%
COC(=O)c1ccc(C(NC(=O)OCc2ccccc2)/C(=C/[C@@H](C)C(=O)NCCc2c[nH]c3ccccc23)c2cccnc2)cc1 (some centres not stated) | / | / | 34% | -8% | /
CN(C)CCn1c(=S)[nH]c2ccccc2c1=O | 0% | 39 | 5% | -8% | 8%
NC(=O)C1CCN(C(=O)c2cc(-c3ccc(Cl)s3)nc3ccccc23)CC1 | 18µM* | -15 | / | / | ?

Compound activity deposited in PubChem by National Center for Advancing Translational Sciences (NCATS).
